Results: PubChem BioAssay AID2216 (Broad Institute, 2009)
The campaign covered roughly 300,000 compounds. About 3,300 (1.1%) were called active. Not shown: some 6% with an inconclusive outcome.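 Rule for the calls: active = more than half of the replicate wells show a fall in the fluorescence ratio signal beyond about 16% (limit read from the data, passing the limit was not always enough); inconclusive = exactly half of the replicate wells pass the set limit; inactive = fewer than half of replicates pass the limit.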 What follows is part of a selection rich in actives, with near analogues and random picks from the rest.

Test system: Ran GTPase (GTP-bound) - importin-beta complex
Assay: disruptors of Ran-importin-beta complex formation – biochemical, FRET, CFP-Ran, YFP-importin-beta, homogeneous, primary screen (AID 2216);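 note: 0% = DMSO wells and 100% = Ran loaded with GDP instead of GTP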
Settings: cell-free CFP-Ran/YFP-importin-beta FRET ratio; stronger effect = higher value; concentration not given here

| Structure (SMILES) | inhibition |
| --- | --- |
| Cn1nccc1C(=O)NC1CCCc2c1cnn2-c1ccccc1F (stereo not given) | 1.44% (inactive) |
| COc1ccc(C(CNC(=O)c2cccc(NS(=O)(=O)c3ccc(C)c(F)c3)c2)N2CCCC2)cc1 (stereo not given) | -0.978% (inactive) |
| CCOC(=O)C1(Cc2cccc(OC)c2)CCN(C(C)COC)CC1 (stereo not given) | 7.78% (inactive) |
| CC1CC(C)CN(S(=O)(=O)c2cccc3nonc23)C1 (stereo not given) | 2.14% (inactive) |
| O=S(=O)(c1cccc(Cn2nnc(-c3ccc(F)cc3)n2)c1)N1CCOCC1 | 5.68% (inactive) |
| COC(=O)c1ccc(S(=O)(=O)NCc2ccccc2)n1C | -3.7% (inactive) |
| Cc1ccc(CCNC(=O)c2ccc3nc4ccccc4c(=O)n3c2)cc1 | 8.55% (inactive) |
| Cc1ccc(Nc2c3c(nc4ccccc24)CCC3)cc1 | 2.17% (inactive) |
| CCCn1nc(NS(=O)(=O)c2ccccc2)c2cc3cc(C)ccc3nc21 | -1.51% (inactive) |
| CCCNS(=O)(=O)c1ccc2c(c1)CCCN2C(C)=O | 23.9% (active) |
| CC(=O)N1CCc2c(sc(NC(=O)CCS(=O)(=O)c3ccccc3)c2C#N)C1 | 2.62% (inactive) |
| Cc1ccc2[nH]c3c(c2c1)CN(C(=O)CN1CCN(c2ccccc2)CC1)CC3 | -23.4% (inactive) |
| CC(Sc1nnc2c(n1)C1CCC2(C)C1(C)C)C(=O)Nc1ccccc1 (stereo not given) | 27% (active) |
| CCCNC(=O)c1ccc(N2CCC3(CC2)CC(c2cccc(Br)c2)=NO3)c(NC(=O)c2ccco2)c1 | -1.47% (inactive) |
| CCCN1CC=C2C(C#N)=C(N)C(C#N)(C#N)C(c3cc(OC)ccc3OC)C2C1 (stereo not given) | 36.6% (active) |
| COC(=O)c1ccc(C(=O)Nc2cc(Cl)ccc2Cl)cc1NC(=O)c1ccccc1C | 2.78% (inactive) |
| COc1ccc(C(=O)Cc2cnn(-c3ccccc3)c2)c(O)c1 | 17.5% (active) |
| COc1ccc(Cl)cc1NC(=O)CN(C)C(=O)c1cc2ccccc2cc1OC | 1.71% (inactive) |
| CS(=O)(=O)N(CC(=O)N1CCc2ccccc2C1)c1ccc(Br)cc1 | 0.322% (inactive) |
| O=C(Nc1ccc2nc3n(c(=O)c2c1)CCCCC3)c1ccccc1Cl | -0.768% (inactive) |
| CCc1noc(C)c1C(=O)N1CCCC(N2CCN(c3ccc(F)cc3)CC2)C1 (stereo not given) | 3.28% (inactive) |
| CCOC(=O)c1c(NC(=S)Nc2ccccc2)sc2c1CCN(C)C2 | 70% (active) |
| Cc1ccc(C(=O)CN2C(=O)NC3(CCc4ccccc43)C2=O)c(C)c1 (stereo not given) | -0.128% (inactive) |
| CCC(C)c1ccccc1N1CC(C(=O)N2CCN(S(=O)(=O)c3ccc(F)cc3)CC2)CC1=O (stereo not given) | 1.46% (inactive) |
| COCCN1C(=O)N[C@@H](CCc2ccccc2)[C@H](C(C)=O)[C@H]1C | -2.31% (inactive) |
